Laboratory results as given in ChEMBL document CHEMBL1961873, “Compounds: GSK PKIS; Assays: Nanosyn kinase panel” (2012).

Columns and labels:
[1] = target: Tyrosine-protein kinase receptor UFO (Homo sapiens) (UniProt P30530); settings: at 1 µM
[2] = target: Tyrosine-protein kinase Blk (Homo sapiens) (UniProt P51451); settings: at 0.1 µM
[3] = target: Tyrosine-protein kinase Blk (Homo sapiens) (UniProt P51451); settings: at 1 µM
[4] = target: T1, Cytoplasmic tyrosine-protein kinase BMX (Homo sapiens) (UniProt P51813); settings: at 0.1 µM
T1 sequence (whole entry): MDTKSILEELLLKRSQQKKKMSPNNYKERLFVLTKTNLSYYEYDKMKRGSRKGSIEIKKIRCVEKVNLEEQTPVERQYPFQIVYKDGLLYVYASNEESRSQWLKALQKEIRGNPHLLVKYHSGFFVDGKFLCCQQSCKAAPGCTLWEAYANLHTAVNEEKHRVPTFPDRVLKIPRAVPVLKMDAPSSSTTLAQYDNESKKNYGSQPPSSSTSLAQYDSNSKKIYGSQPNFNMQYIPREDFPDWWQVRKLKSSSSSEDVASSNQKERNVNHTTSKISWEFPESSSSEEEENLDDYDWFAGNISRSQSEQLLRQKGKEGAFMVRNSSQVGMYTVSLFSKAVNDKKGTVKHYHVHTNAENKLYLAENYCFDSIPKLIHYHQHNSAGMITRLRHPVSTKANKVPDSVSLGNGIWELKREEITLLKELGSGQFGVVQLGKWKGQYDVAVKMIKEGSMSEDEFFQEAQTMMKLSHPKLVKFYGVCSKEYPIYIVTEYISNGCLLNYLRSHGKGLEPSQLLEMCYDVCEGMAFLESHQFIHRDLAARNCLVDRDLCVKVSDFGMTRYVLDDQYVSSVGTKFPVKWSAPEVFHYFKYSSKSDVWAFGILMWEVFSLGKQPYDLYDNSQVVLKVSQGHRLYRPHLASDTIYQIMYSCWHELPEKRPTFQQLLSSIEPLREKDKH

[5] = target: T1, Cytoplasmic tyrosine-protein kinase BMX (Homo sapiens); settings: at 1 µM
[6] = target: Protein-tyrosine kinase 6 (Homo sapiens) (UniProt Q13882); settings: at 0.1 µM
Protein-tyrosine kinase 6 (Homo sapiens), sequence (Q13882 whole entry, looked up): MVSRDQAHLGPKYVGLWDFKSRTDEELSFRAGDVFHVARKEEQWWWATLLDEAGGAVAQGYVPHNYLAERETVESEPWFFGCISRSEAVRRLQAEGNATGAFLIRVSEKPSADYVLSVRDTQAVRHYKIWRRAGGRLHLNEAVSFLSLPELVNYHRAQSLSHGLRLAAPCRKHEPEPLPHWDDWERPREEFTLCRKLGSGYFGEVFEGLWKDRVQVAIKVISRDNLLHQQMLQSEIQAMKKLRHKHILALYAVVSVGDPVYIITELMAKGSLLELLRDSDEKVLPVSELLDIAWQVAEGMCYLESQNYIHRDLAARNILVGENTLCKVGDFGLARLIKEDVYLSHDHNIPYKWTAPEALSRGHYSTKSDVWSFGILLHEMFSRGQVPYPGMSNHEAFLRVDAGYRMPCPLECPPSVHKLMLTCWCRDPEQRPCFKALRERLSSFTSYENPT

[7] = target: Protein-tyrosine kinase 6 (Homo sapiens) (UniProt Q13882); settings: at 1 µM
[8] = target: Tyrosine-protein kinase BTK (Homo sapiens) (UniProt Q06187); settings: at 0.1 µM
[9] = target: Tyrosine-protein kinase BTK (Homo sapiens) (UniProt Q06187); settings: at 1 µM
[10] = target: Tyrosine-protein kinase CSK (Homo sapiens) (UniProt P41240); settings: at 0.1 µM
Tyrosine-protein kinase CSK (Homo sapiens), sequence (P41240 2-450 limits assumed): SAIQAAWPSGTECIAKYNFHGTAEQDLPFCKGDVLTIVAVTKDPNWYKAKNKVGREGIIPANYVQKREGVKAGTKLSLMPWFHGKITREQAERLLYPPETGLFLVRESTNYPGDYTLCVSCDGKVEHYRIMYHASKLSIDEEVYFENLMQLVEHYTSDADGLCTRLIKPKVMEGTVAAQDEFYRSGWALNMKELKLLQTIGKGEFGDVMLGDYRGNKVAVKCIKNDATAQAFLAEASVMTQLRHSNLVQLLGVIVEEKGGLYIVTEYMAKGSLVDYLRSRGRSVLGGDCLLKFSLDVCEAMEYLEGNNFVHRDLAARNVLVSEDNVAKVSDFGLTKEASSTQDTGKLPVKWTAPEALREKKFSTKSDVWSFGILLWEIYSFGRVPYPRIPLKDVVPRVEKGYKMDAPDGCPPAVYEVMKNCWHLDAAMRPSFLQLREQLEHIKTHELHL

[11] = target: Tyrosine-protein kinase CSK (Homo sapiens) (UniProt P41240); settings: at 1 µM
[12] = target: T2, Discoidin domain-containing receptor 2 (Homo sapiens) (UniProt Q16832); settings: at 0.1 µM
T2 sequence (whole entry): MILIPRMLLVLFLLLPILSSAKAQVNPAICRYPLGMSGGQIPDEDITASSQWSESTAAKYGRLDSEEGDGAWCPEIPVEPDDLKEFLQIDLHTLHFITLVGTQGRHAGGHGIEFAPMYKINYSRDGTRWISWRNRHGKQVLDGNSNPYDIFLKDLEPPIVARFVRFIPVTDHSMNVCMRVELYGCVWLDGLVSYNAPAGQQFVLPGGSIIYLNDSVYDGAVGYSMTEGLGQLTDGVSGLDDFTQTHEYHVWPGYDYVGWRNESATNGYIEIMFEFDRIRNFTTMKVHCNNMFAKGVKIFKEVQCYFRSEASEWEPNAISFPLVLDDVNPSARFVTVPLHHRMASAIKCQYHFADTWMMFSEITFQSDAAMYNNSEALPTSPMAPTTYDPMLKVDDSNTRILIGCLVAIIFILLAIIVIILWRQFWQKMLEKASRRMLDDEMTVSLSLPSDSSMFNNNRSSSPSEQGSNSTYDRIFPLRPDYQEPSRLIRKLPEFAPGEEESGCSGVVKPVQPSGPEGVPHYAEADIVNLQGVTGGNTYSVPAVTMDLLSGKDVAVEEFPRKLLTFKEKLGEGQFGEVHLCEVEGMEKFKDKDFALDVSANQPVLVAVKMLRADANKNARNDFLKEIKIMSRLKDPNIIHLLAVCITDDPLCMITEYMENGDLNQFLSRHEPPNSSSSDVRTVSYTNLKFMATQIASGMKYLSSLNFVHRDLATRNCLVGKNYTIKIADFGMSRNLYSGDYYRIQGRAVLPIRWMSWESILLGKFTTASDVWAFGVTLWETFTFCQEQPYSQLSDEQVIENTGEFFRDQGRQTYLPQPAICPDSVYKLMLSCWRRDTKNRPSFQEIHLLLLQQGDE

[13] = target: T2, Discoidin domain-containing receptor 2 (Homo sapiens); settings: at 1 µM
[14] = target: Epidermal growth factor receptor (Homo sapiens) (UniProt P00533); settings: at 0.1 µM
[15] = target: Epidermal growth factor receptor (Homo sapiens) (UniProt P00533); settings: at 1 µM
[16] = test system: Epidermal growth factor receptor (Homo sapiens), P00533 [L858R]; settings: at 0.1 µM
Epidermal growth factor receptor (Homo sapiens), P00533 [L858R], sequence (P00533 whole entry L858R): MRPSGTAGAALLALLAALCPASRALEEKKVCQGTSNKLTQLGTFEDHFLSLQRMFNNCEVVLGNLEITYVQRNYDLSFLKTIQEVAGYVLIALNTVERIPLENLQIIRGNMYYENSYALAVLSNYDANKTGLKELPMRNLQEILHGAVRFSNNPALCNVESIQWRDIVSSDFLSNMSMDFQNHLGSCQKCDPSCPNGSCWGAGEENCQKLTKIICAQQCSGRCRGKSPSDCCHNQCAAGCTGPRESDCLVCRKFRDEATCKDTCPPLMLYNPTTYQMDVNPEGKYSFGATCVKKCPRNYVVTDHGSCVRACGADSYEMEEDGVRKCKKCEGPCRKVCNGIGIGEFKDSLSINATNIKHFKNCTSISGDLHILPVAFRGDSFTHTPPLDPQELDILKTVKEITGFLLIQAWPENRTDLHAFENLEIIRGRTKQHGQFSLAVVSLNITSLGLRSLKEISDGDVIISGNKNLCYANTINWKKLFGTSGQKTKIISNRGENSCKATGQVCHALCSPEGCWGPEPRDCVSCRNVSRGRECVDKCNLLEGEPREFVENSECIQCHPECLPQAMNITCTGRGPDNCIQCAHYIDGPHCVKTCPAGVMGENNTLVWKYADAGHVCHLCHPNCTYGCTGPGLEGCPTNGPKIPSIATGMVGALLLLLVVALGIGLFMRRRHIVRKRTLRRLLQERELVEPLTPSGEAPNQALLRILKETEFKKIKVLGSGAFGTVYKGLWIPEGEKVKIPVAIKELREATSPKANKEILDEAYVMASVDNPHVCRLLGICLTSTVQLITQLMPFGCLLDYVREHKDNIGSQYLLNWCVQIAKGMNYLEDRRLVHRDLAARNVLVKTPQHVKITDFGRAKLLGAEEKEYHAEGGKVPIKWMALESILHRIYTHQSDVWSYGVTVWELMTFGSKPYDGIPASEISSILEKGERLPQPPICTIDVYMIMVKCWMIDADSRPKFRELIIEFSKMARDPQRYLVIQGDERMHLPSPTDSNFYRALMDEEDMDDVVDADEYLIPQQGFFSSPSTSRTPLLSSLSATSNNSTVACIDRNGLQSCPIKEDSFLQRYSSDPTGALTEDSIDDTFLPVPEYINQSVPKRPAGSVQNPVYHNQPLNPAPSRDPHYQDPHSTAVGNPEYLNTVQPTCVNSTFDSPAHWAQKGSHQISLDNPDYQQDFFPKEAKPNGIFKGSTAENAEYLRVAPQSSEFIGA

[17] = test system: Epidermal growth factor receptor (Homo sapiens), P00533 [L858R]; settings: at 1 µM
[18] = test system: Epidermal growth factor receptor (Homo sapiens), P00533 [L861Q]; settings: at 0.1 µM
Epidermal growth factor receptor (Homo sapiens), P00533 [L861Q], sequence (P00533 whole entry L861Q): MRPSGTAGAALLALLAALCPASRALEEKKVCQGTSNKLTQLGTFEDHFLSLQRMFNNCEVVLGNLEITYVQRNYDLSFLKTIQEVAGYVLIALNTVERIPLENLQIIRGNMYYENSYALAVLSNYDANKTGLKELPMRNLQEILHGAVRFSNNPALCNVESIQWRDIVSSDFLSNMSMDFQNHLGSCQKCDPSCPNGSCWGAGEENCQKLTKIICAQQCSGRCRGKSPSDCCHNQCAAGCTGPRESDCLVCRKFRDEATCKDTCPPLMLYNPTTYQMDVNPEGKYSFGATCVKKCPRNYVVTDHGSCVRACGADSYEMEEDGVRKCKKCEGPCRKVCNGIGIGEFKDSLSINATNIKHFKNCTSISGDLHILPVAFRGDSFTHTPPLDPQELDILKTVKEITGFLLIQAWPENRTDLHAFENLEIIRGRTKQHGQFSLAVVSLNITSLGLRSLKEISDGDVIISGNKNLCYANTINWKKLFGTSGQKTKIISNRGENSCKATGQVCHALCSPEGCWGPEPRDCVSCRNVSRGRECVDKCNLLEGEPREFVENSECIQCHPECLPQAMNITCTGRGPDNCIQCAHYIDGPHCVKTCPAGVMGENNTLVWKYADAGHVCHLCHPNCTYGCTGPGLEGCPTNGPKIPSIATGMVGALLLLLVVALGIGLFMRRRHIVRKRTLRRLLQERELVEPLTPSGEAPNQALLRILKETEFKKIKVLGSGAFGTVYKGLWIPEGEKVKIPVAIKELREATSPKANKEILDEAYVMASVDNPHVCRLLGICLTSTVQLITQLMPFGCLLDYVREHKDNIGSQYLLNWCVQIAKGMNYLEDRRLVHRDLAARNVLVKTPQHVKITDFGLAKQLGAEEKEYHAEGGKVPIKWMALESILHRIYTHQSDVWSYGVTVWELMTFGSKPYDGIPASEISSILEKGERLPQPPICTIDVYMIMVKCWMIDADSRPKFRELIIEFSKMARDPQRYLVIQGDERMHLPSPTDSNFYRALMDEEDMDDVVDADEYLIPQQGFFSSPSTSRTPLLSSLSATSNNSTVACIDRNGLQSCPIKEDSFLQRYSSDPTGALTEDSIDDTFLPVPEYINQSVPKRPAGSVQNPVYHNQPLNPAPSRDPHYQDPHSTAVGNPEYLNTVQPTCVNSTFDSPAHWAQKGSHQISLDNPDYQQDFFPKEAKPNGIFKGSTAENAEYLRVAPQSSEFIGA

[19] = test system: Epidermal growth factor receptor (Homo sapiens), P00533 [L861Q]; settings: at 1 µM
[20] = test system: Epidermal growth factor receptor (Homo sapiens), P00533 [T790M]; settings: at 0.1 µM
Epidermal growth factor receptor (Homo sapiens), P00533 [T790M], sequence (P00533 whole entry T790M): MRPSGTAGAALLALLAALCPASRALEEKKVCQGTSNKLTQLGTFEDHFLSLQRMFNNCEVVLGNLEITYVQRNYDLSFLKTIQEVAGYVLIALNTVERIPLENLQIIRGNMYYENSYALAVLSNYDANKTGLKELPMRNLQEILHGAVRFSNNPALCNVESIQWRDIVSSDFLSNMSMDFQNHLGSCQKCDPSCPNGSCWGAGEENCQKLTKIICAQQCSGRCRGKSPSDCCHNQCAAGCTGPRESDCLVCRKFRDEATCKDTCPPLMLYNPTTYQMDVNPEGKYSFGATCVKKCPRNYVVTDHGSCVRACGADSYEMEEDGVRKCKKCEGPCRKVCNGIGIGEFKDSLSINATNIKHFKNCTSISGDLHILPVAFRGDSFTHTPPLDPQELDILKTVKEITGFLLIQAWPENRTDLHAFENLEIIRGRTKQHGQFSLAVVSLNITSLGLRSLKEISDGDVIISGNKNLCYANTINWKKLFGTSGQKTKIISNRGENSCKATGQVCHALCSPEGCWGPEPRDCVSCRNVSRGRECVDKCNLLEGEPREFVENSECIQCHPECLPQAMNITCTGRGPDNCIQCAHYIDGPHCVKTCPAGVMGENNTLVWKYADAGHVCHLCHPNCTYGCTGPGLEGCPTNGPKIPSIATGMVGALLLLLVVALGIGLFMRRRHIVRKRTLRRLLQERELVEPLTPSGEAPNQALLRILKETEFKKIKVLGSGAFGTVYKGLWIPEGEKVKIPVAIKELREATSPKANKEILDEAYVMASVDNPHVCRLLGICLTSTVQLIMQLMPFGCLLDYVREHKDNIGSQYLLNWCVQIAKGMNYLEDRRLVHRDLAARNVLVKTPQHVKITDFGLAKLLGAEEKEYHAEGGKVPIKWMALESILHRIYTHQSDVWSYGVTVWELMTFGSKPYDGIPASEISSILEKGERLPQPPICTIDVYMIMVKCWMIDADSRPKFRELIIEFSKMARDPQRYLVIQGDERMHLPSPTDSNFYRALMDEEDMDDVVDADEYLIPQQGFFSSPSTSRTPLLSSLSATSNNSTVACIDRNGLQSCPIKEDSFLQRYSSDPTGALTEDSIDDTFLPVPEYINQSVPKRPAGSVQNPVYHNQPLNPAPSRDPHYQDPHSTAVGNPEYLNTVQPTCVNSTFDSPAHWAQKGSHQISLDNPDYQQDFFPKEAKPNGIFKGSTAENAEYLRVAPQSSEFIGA

Tyrosine-protein kinase Blk (Homo sapiens), sequence (P51451 2-505 limits assumed): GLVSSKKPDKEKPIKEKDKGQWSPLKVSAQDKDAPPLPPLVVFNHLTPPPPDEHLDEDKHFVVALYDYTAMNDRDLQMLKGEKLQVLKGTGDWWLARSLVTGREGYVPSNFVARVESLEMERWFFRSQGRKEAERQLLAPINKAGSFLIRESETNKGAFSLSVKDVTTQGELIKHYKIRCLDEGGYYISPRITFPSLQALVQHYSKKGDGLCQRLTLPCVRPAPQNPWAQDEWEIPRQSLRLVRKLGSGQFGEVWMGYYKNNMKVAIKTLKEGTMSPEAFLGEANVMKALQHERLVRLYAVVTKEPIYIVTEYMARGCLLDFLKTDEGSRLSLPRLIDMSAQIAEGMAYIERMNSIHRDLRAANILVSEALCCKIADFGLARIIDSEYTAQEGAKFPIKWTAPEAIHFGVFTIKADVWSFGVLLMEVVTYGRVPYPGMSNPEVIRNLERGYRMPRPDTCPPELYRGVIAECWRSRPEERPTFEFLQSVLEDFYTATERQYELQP

| SMILES | inhibition [1] | inhibition [2] | inhibition [3] | inhibition [4] | inhibition [5] | inhibition [6] | inhibition [7] | inhibition [8] | inhibition [9] | inhibition [10] | inhibition [11] | inhibition [12] | inhibition [13] | inhibition [14] | inhibition [15] | inhibition [16] | inhibition [17] | inhibition [18] | inhibition [19] | inhibition [20] |
| --- | --- | --- | --- | --- | --- | --- | --- | --- | --- | --- | --- | --- | --- | --- | --- | --- | --- | --- | --- | --- |
| COc1cc2ncn(-c3cc(OCc4ccccc4S(C)(=O)=O)c(C#N)s3)c2cc1OC | 43.5% | 16.6% | 72.3% | 1.45% | 33.1% | 4.42% | 9.89% | 1.87% | 11.8% | 7.28% | 4.26% | 2.02% | 8.19% | 3.74% | 11.8% | 9.37% | 45.8% | 3.09% | 8.31% | 3.02% |
| CN1CCN(C(=O)c2ccc(NC(=O)Nc3ccc(N(C)c4ccnc(Nc5ccc(CS(C)(=O)=O)cc5)n4)cc3)cc2)CC1 | 11.9% | 2.76% | 24.4% | 19.1% | 68% | -1.96% | 13.5% | 1.59% | 16% | -1.19% | 12.6% | 66% | 85% | 4.52% | 7% | -3.46% | 2.15% | 1.12% | 4.44% | -0.46% |
| FC(F)(F)c1ccc(-c2nn3ncccc3c2-c2ccnc(Nc3ccc4c(c3)OCCO4)n2)cc1 | 7.56% | 3.74% | 15.7% | 2.61% | 0.4% | -0.58% | 12% | 0.26% | 7.22% | -0.13% | 6.46% | 8.59% | 24.9% | 6.78% | 19.2% | 5.78% | 40.1% | 4.86% | 27.6% | 0.49% |
| Cc1ccc(C(=O)NC2CC2)cc1-c1ccc2[nH]ncc2c1 | 6.55% | -1.8% | -1.6% | -2.64% | -6.39% | -2.14% | -3.93% | 0.06% | -1.33% |  |  | -0.85% | -0.74% | -1.17% | 1.98% | -1.88% | -2.39% | -0.66% | -1.04% | -2% |
| CN(C)CCCn1c(-c2nonc2N)nc2cnccc21 | -8.31% | 1.44% | 3.44% | 3.45% | 3.08% | 0.2% | 3.36% | 0.72% | 0.12% | 1.79% | 1.67% | 1.29% | 1.57% | 9.72% | 10.6% | 3.98% | 0.96% | 3.25% | 1.62% | 2.09% |
| NS(=O)(=O)c1ccc(N/N=C2\C(=O)Nc3ccc(Cl)cc32)cc1 | -3.81% | 2.51% | 6.13% | -0.25% | 4.68% | 2.27% | 5.96% | 0.31% | 0.56% | 4.9% | 7.01% | 0.3% | 3.13% | -0.16% | 5.53% | 2.02% | 5.32% | 1.9% | 3.4% | 0.9% |
| COc1cc2ncnc(Nc3ccc(C)c(O)c3)c2cc1OC |  | 7.68% | 49% | 6.28% | 13% | 17.5% | 65.5% | 0.81% | 15.9% | 5.1% | 16.8% | 2.29% | 9.45% | 64.7% | 80.9% | 92.3% | 99.4% | 77.2% | 96.2% | 8.64% |
| O=C1Nc2ccccc2/C1=C/Nc1ccc2[nH]c(=O)[nH]c2c1 |  | 7.96% | 33% | 5.38% | 7.7% | 4.56% | 8.06% | 0.87% | 4.29% | 6.52% | 9.18% | 5.46% | 8.62% | 4.63% | 7.94% | 3.53% | 6.79% | 4.1% | 6.47% | 3.08% |
| O=S(=O)(CCOCc1ccc(-c2ccc3ncnc(Nc4ccc(OCc5cccc(F)c5)c(Cl)c4)c3c2)o1)c1ccccc1 | 1.46% | -1.07% | 1.68% | -0.56% | 1.08% | 0.18% | 1.77% | -1.67% | -1.3% | 1.76% | 1.36% | 1.97% | 3.8% | 71.9% | 84.7% | 25.1% | 77.3% | 33.8% | 68.4% | -0.58% |
| Cc1cc(Cl)cc2c1NC(=O)C2=NNc1ccc(S(N)(=O)=O)cc1 | -2.47% | 1.98% | 1.63% | 3.4% | 2.55% | -0.72% | 1.77% | 2.48% | 0.33% | -0.78% | 3.65% | 5.11% | 4.88% | 0.92% | 1.34% | 0.35% | 4.79% | 1.56% | 4.09% | 1.21% |
| Cc1ccc(O)cc1Nc1ccnc2ccc(S(C)(=O)=O)cc12 |  | 42.8% | 91.4% | 76.5% | 93.2% | 95.3% | 103% | 63.8% | 77.3% | 70.3% | 94.2% | 59.8% | 79.7% | 12.7% | 36.6% | 19.7% | 72.1% | 8.5% | 31.9% | 3.11% |
| COc1ccc(-c2nn3ncccc3c2-c2ccnc(Nc3cccc(C(F)(F)F)c3)n2)cc1 | -2.69% | 2.61% | 7.74% | 2.37% | -4.27% | 2.5% | 17.9% | 0.09% | 1.7% | 2.1% | 7.02% | 2.63% | 22% | 9.51% | 19.1% | 4.1% | 21.7% | 2.85% | 11.8% | 1% |
